Hit rate of the full screen: of about 220,000 compounds, about 16,000 (7.3%) were called active. About 25% were inconclusive and are not listed. What follows is part of a selection rich in actives, with near analogues and random picks from the rest. Values without a mark were called inactive. Calls come from the whole dose curve; as a rule, active = well fitted inhibition curve with a large enough effect (not every such curve was filed as active); inconclusive = small, poorly fitted or top-dose-only effect, or another doubt; inactive = no such curve, though single readings can be large or run the other way.
What follows are molecules tested against Aldehyde dehydrogenase 1A1 (Homo sapiens) (UniProt P00352) (assay: qHTS Assay for Inhibitors of Aldehyde Dehydrogenase 1 (ALDH1A1)). Conditions: Purified ALDH1A1, NADH fluorescence, propionaldehyde substrate; series mostly up to 75.3 µM; activity, negative = inhibition: at the top concentration.
Potency is the fitted concentration of half-maximal effect.
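Throughout, for activity, negative = inhibition: plate controls were no enzyme wells and a reference inhibitor.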

Chain of Aldehyde dehydrogenase 1A1 (Homo sapiens) (P00352 whole entry, looked up): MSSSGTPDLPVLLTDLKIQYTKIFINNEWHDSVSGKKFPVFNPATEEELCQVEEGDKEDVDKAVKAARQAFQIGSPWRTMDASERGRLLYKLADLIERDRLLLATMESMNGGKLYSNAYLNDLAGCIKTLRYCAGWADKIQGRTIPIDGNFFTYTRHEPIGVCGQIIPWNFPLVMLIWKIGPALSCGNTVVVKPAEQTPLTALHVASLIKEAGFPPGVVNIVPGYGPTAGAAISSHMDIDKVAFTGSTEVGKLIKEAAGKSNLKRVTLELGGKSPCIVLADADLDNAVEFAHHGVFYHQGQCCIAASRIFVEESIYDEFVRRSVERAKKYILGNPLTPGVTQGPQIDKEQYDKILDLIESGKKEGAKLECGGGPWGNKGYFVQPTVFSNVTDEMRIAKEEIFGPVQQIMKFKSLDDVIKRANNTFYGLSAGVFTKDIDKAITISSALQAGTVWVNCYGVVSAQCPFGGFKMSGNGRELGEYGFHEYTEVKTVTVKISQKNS

| SMILES | activity, negative = inhibition | Potency |
| --- | --- | --- |
| Cc1ccc(Cl)cc1NC(=O)c1ccccn1 | 3.34% |  |
| O=c1[nH]c(CN2CCOCC2)nc2scc(-c3ccccc3)c12 | -2.99% |  |
| CCCCNC(=O)N1CCN(S(C)(=O)=O)CC1 | -0.297% |  |
| O=C1C=CC(=O)N1c1ccc(N2CCCCC2)cc1 |  | 0.251 µM (active) |
| CCOC(=O)c1c(NC(=S)NC(=O)/C=C/c2cccs2)sc(C)c1C | 3.03% |  |
| O=C(NCc1cccs1)c1cc(-c2ccccn2)nc2ccc(Br)cc12 | 6.33% |  |
| COc1ccc(-n2c(O)c(C=NCC(c3ccco3)N3CCCC3)c3ccccc3c2=O)cc1OC (centres undefined) | -15% |  |
| Cc1ccc(-c2noc(CSc3nnc(-c4cccs4)n3C)n2)cc1 | -10.9% |  |
| Cc1cc(C(=O)NNC(=O)CCC2CCCCC2)c(C)o1 | -3.14% |  |
| COc1ccccc1NC(=O)c1ccc(C)s1 | -4.02% |  |
| CCOC(=O)c1sc(NC(=O)CSc2n[nH]c(CC)n2)nc1C | -0.18% |  |
| C=CCn1c(COc2ccccc2)nnc1SCC(=O)NCC(=O)OCC | 8.67% |  |
| Cc1ccc(OCC(=O)NNC(=S)NCc2ccccc2)cc1 | -1.88% |  |
| CN(C)c1ccc(C2Nc3ccccc3C(=O)N2NS(=O)(=O)c2ccccc2)cc1 (centres undefined) |  | 25.1 µM (active) |
| Cc1ccc2nc(CC(=O)c3ccc4ccccc4c3)c(=O)[nH]c2c1 | 12.1% [at 13.5 µM] |  |
| O=[N+]([O-])c1ccccc1/C=N/n1c(COc2ccccc2)n[nH]c1=S |  | 15.8 µM (active) |
| CCN(CC)c1ccc(/C=N/Nc2nc(C)cc(C)n2)c(O)c1 | 2.46% |  |
| CN1C=CC=C/C1=C1\SC(=S)N(Cc2ccccc2)C1=O |  | 12.6 µM (active) |
| CCOc1ccc(-c2n[nH]c(C)c2-c2ccccn2)c(O)c1 | 4.95% |  |
| CC(=O)C1C(c2ccc(Cl)cc2)NC(=O)NC1(O)C(F)(F)F (centres undefined) | 8.56% |  |
| C/C(CCc1ccccc1)=N\NC(=O)c1ccc(CN2CCOCC2)cc1 |  | 25.1 µM (active) |
| NC1=C([N+](=O)[O-])C(c2ccccc2)C2=C(CCCC2=O)O1 (centres undefined) | -2.58% |  |
| CCOC(=O)CN1C(=O)C(O)(CC(=O)c2ccccn2)c2ccccc21 (centres undefined) |  | 0.224 µM (active) |
| Cc1ccc(C(=O)NCC2CCCO2)o1 (centres undefined) | 7.91% |  |
| Cc1ccnc(-n2sc3ccccc3c2=O)n1 |  | 1.26 µM (active) |
| Cn1cnc([N+](=O)[O-])c1Nc1ccccc1O | 2.48% |  |
| CCOC(=O)c1ccc(COC(=O)c2cc(=O)[nH]c3ccccc23)o1 | -5.02% |  |
| C[C@@]12CCC(=O)C=C1CC[C@H]1C2[C@@H](O)C[C@]2(C)[C@@H]1CC[C@@]2(O)C(=O)COC(=O)C1CCCC1 (some centres undefined) | -0.294% [at 13.5 µM] |  |
| COC(=O)c1cc(NC(=O)CN2CCN(C(C)=O)CC2)cc(C(=O)OC)c1 | 9.25% |  |
